# FLuc inh: inhibitors of firefly (Photinus pyralis) luciferase; AID 1347043; purified P. pyralis luciferase, luminescence, biochemical; Potency, µM (doses to about 115 µM), hits mostly inhibitors; P08659; hit rate 2.5% among 76,000; further: nearly all actives have a fitted effect of over 65% in size
#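 Luminescence read by CCD imaging after purified firefly luciferase (10nM final) was added to substrate buffer holding 10uM D-luciferin and 10uM ATP, pH 7.5, pre-dosed with compound.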
# HEK cytotox: cytotoxic compounds in HEK 293 cells | HEK 293 viability, ATP luminescence (CellTiter-Glo), 48-72 h | Potency, µM (titrated, usually from 115 µM), most hits filed as inhibitors | hit rate 6.6% among 94,000 | AID 1345083; further: nearly all actives have a fitted effect of over 60% in size
#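 Pintool-delivered compounds were incubated with HEK 293 cells (250 cells/well) at 37 degree Celsius for 48 or 72 hr. ATP-dependent luminescence (CellTiter-Glo) then reported remaining viable cells.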
# NIH3T3 tox: cytotoxic compounds in NIH 3T3 cells; NIH 3T3 viability, CellTiter-Glo ATP luminescence, 48-72 h; Potency, µM (top dose mostly 96.7 µM), usual class: inhibitors; hit rate 4.3% among 94,000; AID 1345082; further: nearly all actives have a fitted effect of over 55% in size
#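 Viability of NIH 3T3 cells after 48 or 72 hr compound treatment at 37 °C was assessed by CellTiter-Glo, with luminescence imaged following a 10 min room-temperature step.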
# hNpr1 antagonist: human Npr1 receptor antagonism; HEK293 hNpr1 GloSensor cGMP, ANP-stimulated luminescence; P16066; hit rate 1.6% among 76,000; Potency, µM (top dose mostly 46.3 µM), hits mostly inhibitors; AID 1347048; calls by dose curve; further: nearly all actives have a fitted effect of over 60% in size
# Target sequence (P16066 whole entry, looked up): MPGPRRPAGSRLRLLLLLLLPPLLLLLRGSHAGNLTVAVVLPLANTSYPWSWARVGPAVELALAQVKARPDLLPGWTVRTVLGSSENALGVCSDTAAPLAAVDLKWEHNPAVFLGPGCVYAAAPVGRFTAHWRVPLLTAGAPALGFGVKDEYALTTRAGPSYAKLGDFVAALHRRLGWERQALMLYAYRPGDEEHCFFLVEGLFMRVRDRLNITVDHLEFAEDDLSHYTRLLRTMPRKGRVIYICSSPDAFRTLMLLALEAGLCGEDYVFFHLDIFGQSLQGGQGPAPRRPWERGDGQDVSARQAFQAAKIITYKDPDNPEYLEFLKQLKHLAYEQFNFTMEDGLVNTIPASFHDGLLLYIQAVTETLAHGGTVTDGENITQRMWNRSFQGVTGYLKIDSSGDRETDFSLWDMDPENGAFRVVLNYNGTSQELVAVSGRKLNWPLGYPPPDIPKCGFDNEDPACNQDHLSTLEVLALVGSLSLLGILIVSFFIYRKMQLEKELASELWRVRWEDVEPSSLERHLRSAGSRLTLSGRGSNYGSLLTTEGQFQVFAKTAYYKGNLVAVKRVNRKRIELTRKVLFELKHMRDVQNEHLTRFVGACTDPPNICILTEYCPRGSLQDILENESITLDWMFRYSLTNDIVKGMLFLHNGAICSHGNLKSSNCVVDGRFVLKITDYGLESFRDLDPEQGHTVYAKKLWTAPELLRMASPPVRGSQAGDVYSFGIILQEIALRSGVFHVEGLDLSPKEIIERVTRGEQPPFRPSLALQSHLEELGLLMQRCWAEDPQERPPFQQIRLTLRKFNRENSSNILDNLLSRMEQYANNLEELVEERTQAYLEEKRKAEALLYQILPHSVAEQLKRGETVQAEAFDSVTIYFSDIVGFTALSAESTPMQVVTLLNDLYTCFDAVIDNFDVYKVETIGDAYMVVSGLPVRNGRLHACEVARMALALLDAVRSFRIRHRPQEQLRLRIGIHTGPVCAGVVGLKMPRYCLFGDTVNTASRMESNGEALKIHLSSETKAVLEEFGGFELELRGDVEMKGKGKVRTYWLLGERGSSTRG
#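 HEK293 cells stably expressing human Npr1 and cGMP GloSensor pGS-40F, loaded 2 h with 2% GloSensor reagent, given compound 30 min at room temperature. Luminescence read before and 20 min after 0.1 nM hNppA.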
# Numbers stand for hits; – = inactive; ? = inconclusive; · = not tested or not shown. Compounds with a hit are over-represented: about 11% of the library has one in this group of screens. Unless noted, the call rests on the fitted dose curve; in most records, active means well fitted curve in the direction sought with a large enough effect; inconclusive means small, poorly fitted or top-dose-only effect, or another doubt; inactive means no such curve, though single readings can be large; an effect the other way counts as inactive or inconclusive.
SMILES,FLuc inh,HEK cytotox,NIH3T3 tox,hNpr1 antagonist
CC1=C[C@@H](CNCc2cccnc2)[C@H](C(C)C)C[C@H]1Cc1nnc(-c2ccccc2)o1,–,79µM,?,–
CCCC(O)CN1CCC(=O)N(CC)Cc2ccccc21 (centres undefined),·,?,–,·
Cc1cn2nc(C(=O)N3CCC(NC(=O)c4cccc(N(C)C)c4)CC3)cc2c(=O)[nH]1,35.5µM,–,–,–
Cc1ccc(C2Cn3nnc(C(=O)N4CCN(C(=O)c5c(F)cccc5F)CC4)c3CO2)cc1 (centres undefined),–,?,–,–
Cc1cccc(OCCc2noc(C3CN(C(=O)c4cnccc4C)C3)n2)c1,–,?,–,–
COc1cccc(N2C(=O)NC(=NC3CCCCC3)C23CCCN(Cc2ccc(F)cc2)C3)c1 (centres undefined),·,?,40µM,·
COc1cccc(C(=O)N2CCN(C(=O)c3cccc(-c4ccccn4)c3)CC2)c1,·,?,–,·
COc1ccc(C(=O)N2CCC(F)(C(=O)NCC3CC3)CC2)cc1F,·,–,–,·
CC(C)(C)C1CCC2(CC1)NC(=O)N(CC(=O)N1CCN(c3ccccc3)CC1)C2=O (centres undefined),–,–,–,–
CCC1Oc2ccc(NC(=O)C3CCCC3)cc2CN(Cc2ccc(F)cc2Cl)C1=O (centres undefined),–,?,?,–
CC(C)n1ccnc1CN1CCCC12CCN(c1ccc(C(F)(F)F)cn1)CC2,–,35µM,?,–
Cc1ccc(NC(=O)N2Cc3[nH]cnc3C[C@H]2c2nc(-c3ccc(C)cc3)no2)cc1,31.6µM,?,100µM,–
COc1ccccc1C(=O)NCCn1ccn2nc(-c3cc(C)ccc3C)cc2c1=O,–,?,?,–
CC1(C(=O)NCc2ccncc2)CCCc2cnc(NCc3ccccc3)nc21 (centres undefined),–,89µM,25µM,–
O=C(CCCc1ccccc1)N1CCC2(CC1)CN(C1CCC1)CC2CO (centres undefined),?,?,?,–
COc1ccc(Nc2ccnc(N3CCC(NC(=O)c4cccc(OC)c4)CC3)n2)cc1,·,35µM,?,·
O=C(CCc1nc2ccccc2[nH]c1=O)N1CCN(CCn2cncn2)CC1,–,–,–,–
Cc1ccc(-c2cc3c(=O)n(CCNC(=O)c4ccoc4)ccn3n2)c(C)c1,?,?,?,–
CCn1c2c(c(=O)n1-c1ccccc1)CCN(Cc1cncc(OC)c1)C2,–,–,100µM,–
CNC(=O)c1cc(-c2ccc(OC)c(OC)c2)cc2c1OCCN2Cc1cccnc1,–,–,22µM,–
Cc1nn2c(c1-c1cccc3cn[nH]c13)N(C(=O)c1cccc(Cl)c1)CCC2,–,50.1µM,?,–
O=C(NCC1CC1)C1CCc2nnc(-c3cccc(C(F)(F)F)c3)n21 (centres undefined),·,–,–,·
CCCNC(=O)c1cccc2c1CCN2S(=O)(=O)c1ccccc1F,–,?,–,–
COc1ccccc1-c1[nH]nc2ncc(-c3ccnc(C)c3)nc12,–,?,?,–
Cc1ccc(S(=O)(=O)N2CCC(OC3CCN(Cc4ccccc4)CC3)CC2)c(C)c1,–,?,32µM,–
SMILES,FLuc inh,HEK cytotox,NIH3T3 tox,hNpr1 antagonist
O=C(NCC(=O)N1CCC(Cc2ccccc2)CC1)c1ccc(-c2cnc3ccccc3c2)cc1,·,10µM,?,·
COc1ccc(-c2cccc(C(=O)N3CCN(C(=O)C4CC4)CC3)c2)nn1,·,–,–,·
COc1ccc(Cn2c3c(c(=O)n2Cc2ccccc2)CCN(C(=O)c2ccnn2C)C3)cc1,–,–,35µM,–
COc1ccccc1-c1cccc(CN2CCCC(C(=O)N3CCCC(C)C3)C2)c1 (centres undefined),·,39.8µM,?,·
C#CCNC(=O)c1cn2cc(-c3ccc(F)cc3)sc2n1,·,?,–,·
COc1ccc(CCNC(=O)c2cn3cc(-c4ccc(C(F)(F)F)cc4)sc3n2)cc1,·,–,–,·
CCOC(=O)c1ccccc1NC(=O)Cn1c(-c2cnccn2)nc(C)c(C)c1=O,–,–,–,–
CC(C)c1ccc(CC(=O)N2CCCc3ncc(C(=O)NCCOc4ccccc4)cc32)cc1,?,40µM,?,?
Cc1cccc(CN2C[C@@H]3C(=O)N(CCN4CCc5ccccc5C4)C(=O)[C@@H]3C2)c1,–,?,?,–
CCOC(=O)C1CCN(C(=O)c2cc(-c3ccc(F)cc3)c3nncn3n2)CC1,·,–,?,·
COC(=O)c1cn([C@H]2CO[C@H]3[C@@H]2OC[C@H]3OC(=O)Nc2ccc(C(C)(C)C)cc2)nn1,–,–,–,–
Cc1ccc(C)c(-n2nc(-c3c(C)nc4scc(CC(=O)NC5CCCCC5)n4c3=O)cc2C)c1,–,?,40µM,–
O=C(Cc1c[nH]c2ncc(-c3ccc4c(c3)OCO4)cc12)N1CCOCC1,?,?,25.1µM,?
C=CCN1C[C@H]2COc3cc(OC)ccc3[C@H]2N(C(=O)CCCCC)CCC1=O,·,–,?,·
Cc1c(F)cccc1NC(=O)N1CCCC(c2noc(COc3ccccc3)n2)C1 (centres undefined),11µM,?,?,–
CC(C)CC(C)NC(=O)c1ccc(Cn2ccn3nc4c(c3c2=O)CCCC4)cc1 (centres undefined),–,?,?,–
COc1ccc(CC(=O)NC2CCN(c3cc(-c4ccc(Cl)cc4)[nH]n3)C2)cc1 (centres undefined),–,28.2µM,?,–
COCCNC(=O)C1CCCN1Cc1ccc(-c2cncnc2)cc1 (centres undefined),·,–,–,·
O=C(NCCn1cccc1-c1nc(-c2ccc3c(c2)OCO3)no1)C1(c2ccccc2)CC1,20µM,44.7µM,?,–
COc1cccc(Nc2ccnc(N3CCN(C(C)=O)CC3)n2)c1,·,–,?,·
COc1cccc(-c2cc(C(=O)N3CCC(Cn4cccn4)CC3)[nH]n2)c1,31.6µM,–,?,–
O=C(C1CCCN1C(=O)c1ccc(Cl)nc1)N1CCCC(c2nc3ncccc3[nH]2)C1 (centres undefined),·,–,–,·
COc1ccccc1NC(=O)C1CN(C2CCCC2)C(=O)N1 (centres undefined),·,–,–,·
COc1ccc(-c2cc3c(=O)n(CCNC(=O)Cc4ccsc4)ccn3n2)cc1,11.2µM,?,?,–
COc1ccccc1-c1cc(C(=O)NC2CCCCCC2)c2cnn(C)c2n1,·,?,–,·
COc1ccc(-c2cc(N3CCC(NC(=O)c4ccc5c(c4)OCO5)C3)n[nH]2)cc1 (centres undefined),–,79.4µM,?,–
O=C(C1CN(c2ccccc2)C(=O)N1)N1CCOCC1 (centres undefined),–,–,–,–
Oc1cccc(CN(Cc2ccsc2)Cc2ccco2)c1,–,35µM,32µM,–
CCC(=O)Nc1ccc(C2(C(=O)N3CCCC(C)C3)CCCCC2)cc1 (centres undefined),–,?,–,–
COc1ccc(CNC(=O)C2CCN(C(=O)c3cc4c(=O)[nH]c(C)cn4n3)CC2)cc1,–,–,–,–

# Compound activity (PubChem)
